{"source": "the supplement of paper PMC3334620", "note": "In all, about 33,000 sequences were measured (“E-score (-0.5 to 0.5)”: median about -0.01, highest 2% from about 0.26 on). The entries come from a sample that favours the highest values as a whole.", "data": [{"target": "Ste12 (UniProt P13574)", "sequence (P13574 whole entry, the tested form may be a part)": "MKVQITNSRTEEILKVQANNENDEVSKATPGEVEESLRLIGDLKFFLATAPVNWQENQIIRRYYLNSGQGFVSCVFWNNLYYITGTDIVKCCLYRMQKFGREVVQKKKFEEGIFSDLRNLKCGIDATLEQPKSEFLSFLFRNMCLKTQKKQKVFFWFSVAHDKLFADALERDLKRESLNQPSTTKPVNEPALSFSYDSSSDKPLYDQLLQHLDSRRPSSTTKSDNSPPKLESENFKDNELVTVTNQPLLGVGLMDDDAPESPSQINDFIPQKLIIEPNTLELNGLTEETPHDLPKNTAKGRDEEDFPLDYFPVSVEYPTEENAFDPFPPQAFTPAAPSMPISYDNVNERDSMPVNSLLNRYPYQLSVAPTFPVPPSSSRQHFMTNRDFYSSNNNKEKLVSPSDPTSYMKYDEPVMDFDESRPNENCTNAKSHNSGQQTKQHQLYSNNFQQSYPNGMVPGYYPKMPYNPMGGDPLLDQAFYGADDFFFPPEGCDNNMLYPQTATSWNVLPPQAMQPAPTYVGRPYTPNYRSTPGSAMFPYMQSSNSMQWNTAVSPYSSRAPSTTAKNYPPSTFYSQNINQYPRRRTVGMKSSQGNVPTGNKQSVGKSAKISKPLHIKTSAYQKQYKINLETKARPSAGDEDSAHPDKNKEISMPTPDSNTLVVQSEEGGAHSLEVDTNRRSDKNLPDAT", "test": "PBM E-score (8-mer binding enrichment) (E-score (-0.5 to 0.5)); higher = stronger / more preferred TF binding", "conditions": "protein concentration: 200 nM; construct: GST-DNA-binding domain", "outline": "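Universal all-10-mer Agilent arrays, double-stranded by primer extension on fresh or once-stripped slides, were probed with about 100-200 nM GST-tagged yeast transcription factors made by PURExpress. Fluorescent anti-GST detected bound protein, and masliner normalised the scans. E-scores from the Universal PBM Analysis Suite were given to each ungapped eight-base word pooled with its reverse complement.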", "values": [{"sequence": "GGTCCTTA", "PBM E-score": 0.0224}, {"sequence": "TAACGTAA", "PBM E-score": 0.191}, {"sequence": "AATTAGGC", "PBM E-score": 0.179}, {"sequence": "GACTTGCC", "PBM E-score": -0.305}, {"sequence": "CTCGATAC", "PBM E-score": 0.155}, {"sequence": "ACTAAACC", "PBM E-score": 0.0959}, {"sequence": "ACAAAGAT", "PBM E-score": 0.0339}, {"sequence": "AGTTACAA", "PBM E-score": 0.157}, {"sequence": "GCTAGACA", "PBM E-score": -0.118}, {"sequence": "CCTGTCGA", "PBM E-score": -0.122}, {"sequence": "ACCTTAGT", "PBM E-score": -0.137}, {"sequence": "AGTAAAAT", "PBM E-score": 0.122}, {"sequence": "CCCACCCG", "PBM E-score": 0.358}, {"sequence": "CTCCACAA", "PBM E-score": 0.00925}, {"sequence": "ATCATAAG", "PBM E-score": 0.0492}, {"sequence": "ACTGAGGG", "PBM E-score": -0.101}, {"sequence": "CACAAAGC", "PBM E-score": 0.0779}, {"sequence": "ATGCGCAC", "PBM E-score": 0.0144}, {"sequence": "ACTCAAAA", "PBM E-score": 0.165}, {"sequence": "AATGATAG", "PBM E-score": 0.194}, {"sequence": "ACCGCCGC", "PBM E-score": 0.0865}, {"sequence": "AAACAACG", "PBM E-score": 0.0956}, {"sequence": "AAACTTTG", "PBM E-score": 0.217}, {"sequence": "CTTTGTTA", "PBM E-score": 0.219}, {"sequence": "CATGGCAA", "PBM E-score": 0.0424}, {"sequence": "GCTTATTA", "PBM E-score": 0.0471}, {"sequence": "ATAACATC", "PBM E-score": 0.0956}, {"sequence": "CAAATAAC", "PBM E-score": 0.283}, {"sequence": "AGTTTCAT", "PBM E-score": 0.428}, {"sequence": "AGACTGGA", "PBM E-score": -0.0847}, {"sequence": "CTAAAAAA", "PBM E-score": 0.278}, {"sequence": "TATTTTAA", "PBM E-score": 0.301}, {"sequence": "ATCGTTTG", "PBM E-score": 0.0575}, {"sequence": "GGATTTAA", "PBM E-score": 0.243}, {"sequence": "ACTGAGCC", "PBM E-score": -0.00502}, {"sequence": "CTGACTAC", "PBM E-score": -0.129}, {"sequence": "AACGGTGA", "PBM E-score": -0.122}, {"sequence": "AGTTTTGA", "PBM E-score": 0.148}, {"sequence": "ACCAAAGA", "PBM E-score": 0.158}, {"sequence": "GATCTGCC", "PBM E-score": 0.0158}, {"sequence": "AAAATAAG", "PBM E-score": 0.183}, {"sequence": "CACTGAAG", "PBM E-score": -0.03}, {"sequence": "CTTTATTA", "PBM E-score": 0.112}, {"sequence": "AAAATGAT", "PBM E-score": 0.317}, {"sequence": "GTGTTTAA", "PBM E-score": 0.155}, {"sequence": "AAACACTC", "PBM E-score": 0.288}, {"sequence": "CACGTTAC", "PBM E-score": 0.0456}, {"sequence": "ACTTGAAT", "PBM E-score": 0.0108}, {"sequence": "AAACGGCG", "PBM E-score": 0.149}, {"sequence": "CCCGTTTA", "PBM E-score": 0.0626}, {"sequence": "CTGACTAA", "PBM E-score": -0.00263}, {"sequence": "TGATTTAA", "PBM E-score": 0.266}, {"sequence": "GAATGAAA", "PBM E-score": 0.322}, {"sequence": "GCCTCCCC", "PBM E-score": 0.305}, {"sequence": "CAACATAA", "PBM E-score": 0.189}, {"sequence": "CAAGTCGC", "PBM E-score": -0.3}, {"sequence": "AAGCAGAA", "PBM E-score": 0.109}, {"sequence": "CCCACCCA", "PBM E-score": 0.269}, {"sequence": "ACTTGAAA", "PBM E-score": 0.314}, {"sequence": "AAAAGTTG", "PBM E-score": 0.127}, {"sequence": "AACATAGA", "PBM E-score": 0.287}, {"sequence": "GCATCCGA", "PBM E-score": -0.0885}, {"sequence": "AGTAAAAC", "PBM E-score": 0.168}, {"sequence": "TACAGACA", "PBM E-score": 0.0984}, {"sequence": "CGATGTGA", "PBM E-score": 0.046}, {"sequence": "ATGTTTGC", "PBM E-score": 0.0377}, {"sequence": "AACAATTC", "PBM E-score": 0.124}, {"sequence": "ATGTAACG", "PBM E-score": 0.241}, {"sequence": "AGCTCAGC", "PBM E-score": -0.398}, {"sequence": "CAATCTTC", "PBM E-score": 0.144}, {"sequence": "GGAAAACC", "PBM E-score": 0.0776}, {"sequence": "ACAGTTTG", "PBM E-score": 0.016}, {"sequence": "GACAGCCC", "PBM E-score": -0.085}, {"sequence": "CGCCTAGC", "PBM E-score": -0.0616}, {"sequence": "ATTCCTAG", "PBM E-score": 0.0776}, {"sequence": "AAAAAGAA", "PBM E-score": 0.289}, {"sequence": "ATTTGTAA", "PBM E-score": 0.288}, {"sequence": "AGGGGAGA", "PBM E-score": -0.0864}, {"sequence": "GTGTAAAA", "PBM E-score": 0.15}, {"sequence": "AAACATGA", "PBM E-score": 0.321}, {"sequence": "GGGCCCCA", "PBM E-score": -0.146}, {"sequence": "ATAACTCA", "PBM E-score": 0.044}, {"sequence": "GAAAGCTC", "PBM E-score": -0.201}, {"sequence": "ACTGACAA", "PBM E-score": 0.0676}, {"sequence": "CATGATCA", "PBM E-score": 0.0535}, {"sequence": "GCCCCACA", "PBM E-score": 0.101}, {"sequence": "TAACAATA", "PBM E-score": 0.239}, {"sequence": "TACTTCAA", "PBM E-score": 0.0645}, {"sequence": "ACTGAAAA", "PBM E-score": 0.101}, {"sequence": "CGGTTTGC", "PBM E-score": 0.0736}, {"sequence": "ATAGGGCA", "PBM E-score": -0.109}, {"sequence": "GTAAAACA", "PBM E-score": 0.323}, {"sequence": "AACTCCGC", "PBM E-score": -0.0808}, {"sequence": "AAAGGTTC", "PBM E-score": -0.154}, {"sequence": "GAGCTCGC", "PBM E-score": -0.0349}, {"sequence": "AGCCTGTC", "PBM E-score": -0.181}, {"sequence": "AAACCCGA", "PBM E-score": 0.336}, {"sequence": "ACATATTA", "PBM E-score": 0.193}, {"sequence": "CATAAACC", "PBM E-score": 0.0477}, {"sequence": "GTCTGATA", "PBM E-score": 0.16}, {"sequence": "ACCGTTTG", "PBM E-score": -0.0273}, {"sequence": "TAATTAGA", "PBM E-score": 0.161}, {"sequence": "CAAAAACC", "PBM E-score": 0.128}, {"sequence": "ATGTGCTG", "PBM E-score": 0.133}, {"sequence": "ATTCGAAG", "PBM E-score": -0.0567}, {"sequence": "ATTATTTA", "PBM E-score": 0.281}, {"sequence": "ATCAATTG", "PBM E-score": 0.154}, {"sequence": "AAAGTTTA", "PBM E-score": 0.199}, {"sequence": "ACTTGAAG", "PBM E-score": 0.119}, {"sequence": "GTGAAACA", "PBM E-score": 0.48}, {"sequence": "AATCTAGG", "PBM E-score": 0.0839}, {"sequence": "AACGAAAT", "PBM E-score": 0.169}, {"sequence": "ACTTATTA", "PBM E-score": 0.264}, {"sequence": "TCGTTTAA", "PBM E-score": 0.155}, {"sequence": "ACCTGTCA", "PBM E-score": 0.0912}, {"sequence": "CGGTGGGA", "PBM E-score": 0.033}, {"sequence": "GATGAAAC", "PBM E-score": 0.494}, {"sequence": "GAAATTAC", "PBM E-score": 0.176}, {"sequence": "CGAGCCAG", "PBM E-score": -0.0693}, {"sequence": "AGGGAGGG", "PBM E-score": 0.305}, {"sequence": "CTAACGAA", "PBM E-score": 0.11}, {"sequence": "CTCAACTC", "PBM E-score": 0.141}, {"sequence": "CATTCATA", "PBM E-score": 0.296}, {"sequence": "CATGTTTA", "PBM E-score": 0.199}, {"sequence": "GCGCACCC", "PBM E-score": -0.0102}, {"sequence": "AGCAGTTG", "PBM E-score": -0.126}, {"sequence": "AACCTAAA", "PBM E-score": 0.324}, {"sequence": "CTCGCACC", "PBM E-score": -0.103}, {"sequence": "CTGTGAAA", "PBM E-score": 0.322}, {"sequence": "CTAAAATA", "PBM E-score": 0.181}, {"sequence": "GGATGAAC", "PBM E-score": -0.196}, {"sequence": "AACCTTAT", "PBM E-score": 0.138}, {"sequence": "GGCTTAGA", "PBM E-score": -0.0335}, {"sequence": "AACTATTC", "PBM E-score": 0.264}, {"sequence": "AATATTAT", "PBM E-score": 0.24}, {"sequence": "CTCGTGAC", "PBM E-score": 0.0961}, {"sequence": "ATTGTGTG", "PBM E-score": -0.0472}, {"sequence": "ATAAAAGA", "PBM E-score": 0.0538}, {"sequence": "CAGAAAAC", "PBM E-score": 0.133}, {"sequence": "CACCAAAA", "PBM E-score": 0.216}, {"sequence": "ATGAAACC", "PBM E-score": 0.457}, {"sequence": "AGTAGAAA", "PBM E-score": 0.297}, {"sequence": "AGTAAAAA", "PBM E-score": 0.214}, {"sequence": "GTGGGCGA", "PBM E-score": -0.0639}, {"sequence": "CCAAACCA", "PBM E-score": 0.0357}, {"sequence": "ATTTTTAA", "PBM E-score": 0.28}]}]}
